Measurements from PubChem BioAssay AID1159580 (chemical genetic matrix, 2015).
In all, about 5,500 compounds went through this assay and about 2,000 (36%) were called active. Roughly 18% stayed inconclusive and do not appear here. No stated cut-off is given here; in the data, active means normalized growth mostly below about 0.91 (no sharp cut-off); inconclusive means no clear call, values can overlap the other calls; inactive means mostly above about 0.92. Some of the results follow.

Assay: chemical genetic growth profiling, strain panel (AID 1159580);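 further: tested at 20 µM; growth read once vehicle control cultures reached saturation at 30 °C; 1 = growth at the plate median or of vehicle wells; lower values mean less growth of the strain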
Details: growth OD

Measured: normalized growth

CC(C(=O)O)c1ccc2c(c1)[nH]c1ccc(Cl)cc12 (configuration not stated)
inactive: S. cerevisiae deletion strains, locus YJR075W, strain HOC1, hits give low values 1.01 | S. cerevisiae deletion strains, locus YKL009W, strain mrt4, hits give low values 0.975 | S. cerevisiae deletion strains, locus YKL068W, hits give low values 0.964 | S. cerevisiae deletion strains, locus YKL085W, strain MDH1 (second series), hits give low values 0.95 | S. cerevisiae deletion strains, locus YKL085W, strain MDH1, hits give low values 0.95 | S. cerevisiae deletion strains, locus YKL160W, strain elf1, hits give low values 0.941 | S. cerevisiae deletion strains, locus YKL190W, strain CNB1, hits give low values 1.01 | S. cerevisiae deletion strains, locus YKR001C, strain vps1, hits give low values 0.937 | S. cerevisiae deletion strains, locus YKR026C, strain gcn3, hits give low values 0.983 | S. cerevisiae deletion strains, locus YKR091W, strain srl3, hits give low values 0.988 | S. cerevisiae deletion strains, locus YLL001W, strain dnm1, hits give low values 1 | S. cerevisiae deletion strains, locus YLL026W, hits give low values 0.978 | S. cerevisiae deletion strains, locus YLL041C, strain sdh2, hits give low values 1 | S. cerevisiae deletion strains, locus YLR027C, strain aat2, hits give low values 0.992 | S. cerevisiae deletion strains, locus YLR039C, strain RIC1, hits give low values 0.977 | S. cerevisiae deletion strains, locus YLR058C, strain SHM2, hits give low values 1 | S. cerevisiae deletion strains, locus YLR102C, strain apc9, hits give low values 0.991 | S. cerevisiae deletion strains, locus YLR221C, strain rsa3, hits give low values 0.986 | S. cerevisiae deletion strains, locus YLR258W, strain gsy2, hits give low values 0.976 | S. cerevisiae deletion strains, locus YLR262C, strain YPT6 (second series), hits give low values 0.94 | S. cerevisiae deletion strains, locus YLR262C, strain YPT6, hits give low values 0.989 | S. cerevisiae deletion strains, locus YLR268W, strain sec22, hits give low values 0.992 | S. cerevisiae deletion strains, locus YLR320W, strain mms22, hits give low values 0.937 | S. cerevisiae deletion strains, locus YLR330W, strain CHS5, hits give low values 0.998 | S. cerevisiae deletion strains, locus YLR342W, strain FKS1 (second series), hits give low values 0.987 | S. cerevisiae deletion strains, locus YLR342W, strain FKS1, hits give low values 0.966 | S. cerevisiae deletion strains, locus YLR357W, strain rsc2, hits give low values 0.923 | S. cerevisiae deletion strains, locus YLR370C, strain arc18, hits give low values 0.972 | S. cerevisiae deletion strains, locus YLR371W, strain rom2, hits give low values 0.984 | S. cerevisiae deletion strains, locus YLR384C, strain iki3, hits give low values 0.964 | S. cerevisiae deletion strains, locus YLR418C, strain cdc73, hits give low values 0.962 | S. cerevisiae deletion strains, locus YML016C, strain PPZ1, hits give low values 1.01 | S. cerevisiae deletion strains, locus YML032C, strain rad52, hits give low values 0.965 | S. cerevisiae deletion strains, locus YML120C, strain ndi1, hits give low values 0.985 | S. cerevisiae deletion strains, locus YML124C, strain tub3, hits give low values 0.981 | S. cerevisiae deletion strains, locus YMR058W, strain fet3, hits give low values 1 | S. cerevisiae deletion strains, locus YMR078C, strain ctf18, hits give low values 0.983 | S. cerevisiae deletion strains, locus YMR125W, strain sto1, hits give low values 0.969 | S. cerevisiae deletion strains, locus YMR129W, hits give low values 0.995 | S. cerevisiae deletion strains, locus YMR205C, strain PFK2, hits give low values 0.962 | S. cerevisiae deletion strains, locus YMR223W, strain ubp8, hits give low values 0.975 | S. cerevisiae deletion strains, locus YMR231W, strain pep5, hits give low values 0.957 | S. cerevisiae deletion strains, locus YMR263W, strain SAP30, hits give low values 1.02 | S. cerevisiae deletion strains, locus YMR307W, strain GAS1, hits give low values 0.996 | S. cerevisiae deletion strains, locus YNL067W, strain RPL9B, hits give low values 1.03 | S. cerevisiae deletion strains, locus YNL071W, strain lat1, hits give low values 0.982 | S. cerevisiae deletion strains, locus YNL128W, strain TEP1, hits give low values 1 | S. cerevisiae deletion strains, locus YNL153C, strain GIM3, hits give low values 1.03 | S. cerevisiae deletion strains, locus YNL209W, strain ssb2, hits give low values 0.988 | S. cerevisiae deletion strains, locus YNL233W, strain BNI4, hits give low values 1.02 | S. cerevisiae deletion strains, locus YNL248C, strain rpa49, hits give low values 0.963 | S. cerevisiae deletion strains, locus YNL271C, strain bni1, hits give low values 0.942 | S. cerevisiae deletion strains, locus YNL298W, strain CLA4, hits give low values 0.91 | S. cerevisiae deletion strains, locus YNL307C, strain MCK1, hits give low values 0.963 | S. cerevisiae deletion strains, locus YNL322C, strain KRE1, hits give low values 1.01 | S. cerevisiae deletion strains, locus YNR049C, strain mso1, hits give low values 0.988 | S. cerevisiae deletion strains, locus YNR052C, strain pop2, hits give low values 0.97 | S. cerevisiae deletion strains, locus YOL006C, strain TOP1, hits give low values 1.07 | S. cerevisiae deletion strains, locus YOL012C, strain htz1 0.756 | S. cerevisiae deletion strains, locus YOL147C, strain pex11, hits give low values 0.974 | S. cerevisiae deletion strains, locus YOR001W, strain rrp6, hits give low values 1 | S. cerevisiae deletion strains, locus YOR061W, strain CKA2, hits give low values 1 | S. cerevisiae deletion strains, locus YOR069W, strain VPS5, hits give low values 1.01 | S. cerevisiae deletion strains, locus YOR070C, strain gyp1, hits give low values 0.981 | S. cerevisiae deletion strains, locus YOR080W, strain dia2, hits give low values 1 | S. cerevisiae deletion strains, locus YOR083W, strain WHI5, hits give low values 0.898 | S. cerevisiae deletion strains, locus YOR106W, strain vam3, hits give low values 0.925 | S. cerevisiae deletion strains, locus YOR136W, strain idh2, hits give low values 0.963 | S. cerevisiae deletion strains, locus YOR144C, strain elg1, hits give low values 0.98 | S. cerevisiae deletion strains, locus YOR184W, strain ser1, hits give low values 0.986 | S. cerevisiae deletion strains, locus YOR265W, strain rbl2, hits give low values 0.993 | S. cerevisiae deletion strains, locus YOR270C, strain vph1, hits give low values 0.999 | S. cerevisiae deletion strains, locus YOR290C, strain snf2, hits give low values 0.95 | S. cerevisiae deletion strains, locus YOR316C, strain cot1, hits give low values 0.989 | S. cerevisiae deletion strains, locus YPL051W, strain arl3, hits give low values 0.953 | S. cerevisiae deletion strains, locus YPL055C, strain LGE1, hits give low values 1.04 | S. cerevisiae deletion strains, locus YPL078C, strain atp4, hits give low values 0.946 | S. cerevisiae deletion strains, locus YPL106C, strain sse1, hits give low values 0.938 | S. cerevisiae deletion strains, locus YPL240C, strain hsp82, hits give low values 1 | S. cerevisiae deletion strains, locus YPL241C, strain CIN2, hits give low values 1.01 | S. cerevisiae deletion strains, locus YPR119W, strain clb2, hits give low values 0.993 | S. cerevisiae deletion strains, locus YPR141C, strain kar3, hits give low values 0.967 | S. cerevisiae deletion strains, locus YPR163C, strain tif3, hits give low values 0.981 | S. cerevisiae deletion strains, locus YPR167C, strain met16, hits give low values 0.995 | S. cerevisiae deletion strains, strain wtn01, hits give low values 0.998 | S. cerevisiae strains, strain wild type, hits give low values 0.995
active: S. cerevisiae deletion strains, locus YLR113W, strain HOG1, hits give low values 0.248 | S. cerevisiae deletion strains, locus YNL183C, strain NPR1, hits give low values 0.507 | S. cerevisiae deletion strains, locus YNL250W, strain rad50, hits give low values 0.885 | S. cerevisiae deletion strains, locus YNL322C, strain KRE1 (second series), hits give low values 0.895 | S. cerevisiae deletion strains, locus YOR231W, strain MKK1, hits give low values 0.212 | S. cerevisiae deletion strains, locus YPL256C, strain CLN2, hits give low values 0.238
